This experiment addresses furin, P09958. Nature of the experiment: furin cleavage Z-score vs untreated control; higher = more cleavage, active = 3.5 or more, inactive = 1 or less, 8 variable residues between constant flanks. The procedure:
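Multiplexed peptide-cDNA fusion cleavage assay. 8-mer variable peptides flanked by constant Cys-Ala (N-term) and Ala-Gly-Asn-Ala-Ser-Ala-Ser-Ala (C-term) and conjugated to a cDNA oligonucleotide were bead-immobilised via the N-terminus. They were treated with purified furin at a 1:10 enzyme:substrate ratio in 50 mM HEPES pH 7.5, 1 mM CaCl2, 100 mM NaCl for 7.5, 15 or 30 min. Released cDNA was counted by next-generation sequencing, and log counts versus no-furin controls were lowess-adjusted and converted to robust Z-scores.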

This is one part of the list. How many sequences the whole screen found active is unknown.

furin, P09958, sequence (P09958 whole entry, the tested form may be a part): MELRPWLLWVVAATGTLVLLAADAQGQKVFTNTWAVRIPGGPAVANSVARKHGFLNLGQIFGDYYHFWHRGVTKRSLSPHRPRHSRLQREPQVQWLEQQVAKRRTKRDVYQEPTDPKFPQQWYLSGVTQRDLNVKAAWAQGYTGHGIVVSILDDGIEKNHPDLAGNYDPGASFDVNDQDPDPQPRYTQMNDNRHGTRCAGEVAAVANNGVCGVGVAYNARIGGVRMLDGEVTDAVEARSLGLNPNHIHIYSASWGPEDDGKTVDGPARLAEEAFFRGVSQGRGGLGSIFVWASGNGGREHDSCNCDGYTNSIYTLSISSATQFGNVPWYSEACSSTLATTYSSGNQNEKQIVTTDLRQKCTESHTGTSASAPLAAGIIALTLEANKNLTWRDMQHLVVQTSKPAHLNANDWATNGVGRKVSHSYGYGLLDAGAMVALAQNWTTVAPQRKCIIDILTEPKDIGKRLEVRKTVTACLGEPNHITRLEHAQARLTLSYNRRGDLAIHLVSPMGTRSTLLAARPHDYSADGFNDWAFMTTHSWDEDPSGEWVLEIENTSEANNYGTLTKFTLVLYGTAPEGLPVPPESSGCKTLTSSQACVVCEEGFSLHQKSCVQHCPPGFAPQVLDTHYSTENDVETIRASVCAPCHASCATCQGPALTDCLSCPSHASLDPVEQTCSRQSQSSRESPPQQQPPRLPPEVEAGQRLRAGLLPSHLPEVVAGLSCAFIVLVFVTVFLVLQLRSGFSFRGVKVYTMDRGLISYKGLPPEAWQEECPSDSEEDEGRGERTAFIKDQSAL

Consider CAPPGDPPQPAGNASASA [HC1545], for which the “furin cleavage Z-score” value was 0.491 (inactive) (7.5 min), -1.28 (inactive) (15 min) and -0.552 (inactive) (30 min).
On to CAVQWMNRLIAGNASASA [HC1117], for which the “furin cleavage Z-score” value is -0.371 (inactive) (7.5 min), -0.656 (inactive) (15 min) and -0.702 (inactive) (30 min).
For the sequence CATYSRCGSGAGNASASA [HC457], the “furin cleavage Z-score” value by setting is: (7.5 min) -0.645 (inactive); (15 min) -0.493 (inactive); (30 min) 0.00889 (inactive).
For CAAILHTPGCAGNASASA [HC270], in that order: 0.368 (inactive), 1.18 and -0.0199 (inactive).
Take CARLLRDADDAGNASASA [FS-2278]: the “furin cleavage Z-score” value is -0.832 (inactive) (7.5 min), -0.574 (inactive) (15 min) and -0.464 (inactive) (30 min).
As to CARLLRSLTHAGNASASA [FS-2993], the “furin cleavage Z-score” value was 1.05 (7.5 min), 3.14 (15 min) and 4.05 (active) (30 min).
On to CARPPRSTCQAGNASASA [FS-2580], for which the “furin cleavage Z-score” value reads like this: (7.5 min) 2.35; (15 min) 3.89 (active); (30 min) 3.84 (active).
As for CARPPRGFQPAGNASASA [FS-3019], the “furin cleavage Z-score” value reads like this: (7.5 min) -1.18 (inactive); (15 min) -0.836 (inactive); (30 min) -0.248 (inactive).
For CARGPRSSSAAGNASASA [FS-1712], in that order: -0.135 (inactive), -0.114 (inactive) and -1.14 (inactive).
For CARGPRSATHAGNASASA [FS-1894], in that order: 3.56 (active), 2.79 and 2.67.
In the case of CARPPREEGKAGNASASA [FS-2438], the “furin cleavage Z-score” value by setting is: (7.5 min) -0.719 (inactive); (15 min) -0.617 (inactive); (30 min) -0.558 (inactive).
As to CARGPRSYPHAGNASASA [FS-2935], the “furin cleavage Z-score” value is -0.268 (inactive) (7.5 min), 1.01 (15 min) and 0.916 (inactive) (30 min).
For CARLRRLLWIAGNASASA [FS-2044], in that order: -1.02 (inactive), -0.859 (inactive) and 0.923 (inactive).
For CAIKGGRHLIAGNASASA [HC853], in that order: -0.712 (inactive), -0.368 (inactive) and 0.443 (inactive).
The matching figures for CADGEVVTSTAGNASASA [HC2296]: 0.392 (inactive), 0.826 (inactive) and -0.278 (inactive).
As to CAVRLRAYMNAGNASASA [HC929], the “furin cleavage Z-score” value was 0.615 (inactive) (7.5 min), -1.18 (inactive) (15 min) and 1.3 (30 min).
For CAYKVLVLNPAGNASASA [HC785], in that order: 1.85, -0.276 (inactive) and -1.39 (inactive).
Take CARSKRDSTYAGNASASA [FS-3169]: the “furin cleavage Z-score” value is, setting by setting: (7.5 min) 6.51 (active); (15 min) 7.64 (active); (30 min) 7.09 (active).
For CARSKRDYTPAGNASASA [FS-1928], in that order: 6.07 (active), 5.96 (active) and 6.83 (active).
With CARSKKPKGLAGNASASA [FS-3082], the “furin cleavage Z-score” value reads like this: (7.5 min) 0.217 (inactive); (15 min) -0.722 (inactive); (30 min) -1.55 (inactive).
As to CARSKRPSTDAGNASASA [FS-2606], the “furin cleavage Z-score” value was -0.273 (inactive) (7.5 min), 0.303 (inactive) (15 min) and 0.307 (inactive) (30 min).
For CARSKRDPDLAGNASASA [FS-2087], in that order: -0.408 (inactive), 0.763 (inactive) and 0.503 (inactive).
On to CARSGRDSGYAGNASASA [FS-2303], for which the “furin cleavage Z-score” value was -0.464 (inactive) (7.5 min), -0.846 (inactive) (15 min) and -1.58 (inactive) (30 min).
The matching figures for CARSKRYVHLAGNASASA [FS-2381]: 2.83, 5.52 (active) and 7.4 (active).
CARSKRRWAPAGNASASA [FS-2307]: the “furin cleavage Z-score” value was 0.891 (inactive) (7.5 min), 0.79 (inactive) (15 min) and 2.12 (30 min).
For CARSKRDEKLAGNASASA [FS-2810], in that order: 3.32, 5.67 (active) and 5.15 (active).
For CAKALGLLQTAGNASASA [HC1026], the “furin cleavage Z-score” value is -0.0968 (inactive) (7.5 min), 0.32 (inactive) (15 min) and -1.95 (inactive) (30 min).
For CAEQGMMLAEAGNASASA [HC1020], in that order: 0.411 (inactive), 0.355 (inactive) and -0.0666 (inactive).
Consider CAGLLRFCALAGNASASA [HC619], for which the “furin cleavage Z-score” value was -0.221 (inactive) (7.5 min), -0.963 (inactive) (15 min) and 0.576 (inactive) (30 min).
The matching figures for CARTKRKPSIAGNASASA [FS-2612]: 0.358 (inactive), -0.0194 (inactive) and 0.82 (inactive).
For CARTKRFLSYAGNASASA [FS-2826], in that order: 4.24 (active), 5.3 (active) and 6.61 (active).
Turning to CARTKRFVSEAGNASASA [FS-3106], the “furin cleavage Z-score” value by setting is: (7.5 min) 7.52 (active); (15 min) 9.36 (active); (30 min) 7.54 (active).
For CAVVCCSLSYAGNASASA [HC2045], in that order: 0.285 (inactive), 2.15 and 0.578 (inactive).
The matching figures for CARNQRDAWIAGNASASA [FS-2731]: -0.28 (inactive), -0.224 (inactive) and -0.1 (inactive).
For CARGARLVSEAGNASASA [FS-1708], in that order: 0.305 (inactive), -0.752 (inactive) and 0.671 (inactive).
For the sequence CARTKRNAKIAGNASASA [FS-2384], the “furin cleavage Z-score” value reads like this: (7.5 min) 8.15 (active); (15 min) 8.32 (active); (30 min) 7.88 (active).
For CARPWKSVSEAGNASASA [FS-2060], the “furin cleavage Z-score” value was -0.467 (inactive) (7.5 min), 0.327 (inactive) (15 min) and 1.73 (30 min).
For CARIPREVSEAGNASASA [FS-2031], in that order: 7.41 (active), 8.89 (active) and 7.69 (active).
On to CARGLDVSVIAGNASASA [HC870], for which the “furin cleavage Z-score” value (7.5 min) is 1.35, the “furin cleavage Z-score” value (15 min) is -0.274 (inactive) and the “furin cleavage Z-score” value (30 min) is -0.641 (inactive).
The matching figures for CAAPGERPSGAGNASASA [HC912]: -0.474 (inactive), 0.136 (inactive) and -0.967 (inactive).
Turning to CANLVYSTTSAGNASASA [HC1388], the “furin cleavage Z-score” value was 1.17 (7.5 min), -0.567 (inactive) (15 min) and 1.86 (30 min).
For the sequence CATTPCSFSWAGNASASA [HC1887], the “furin cleavage Z-score” value is -1.16 (inactive) (7.5 min), -1.65 (inactive) (15 min) and 0.982 (inactive) (30 min).
CAKVPAAYAAAGNASASA [HC780]: the “furin cleavage Z-score” value (7.5 min) was 0.0632 (inactive), the “furin cleavage Z-score” value (15 min) was -0.0412 (inactive) and the “furin cleavage Z-score” value (30 min) is -3.37 (inactive).
